The record followed here is PubChem BioAssay.

One test has as its target Albumin (Bos taurus) (UniProt P02769). Nature of the test: compounds binding labelled BSA control protein – biochemical, small-molecule microarray, Alexa647 label, 635/667 nm fluorescence, artefact control for SMM control protein annotation, profiling panel (AID 1118).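 Further: score merges 667 nm emission intensity and signal-to-noise per printed compound spot.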 Conditions: BSA-A647 binding, fluorescence 635 nm, higher = more signal.
Test [1] can be described thus: probe aXIP binding to arrayed compounds – biochemical, NeuroSMM set, 635/667 nm fluorescence, primary screen (AID 1119).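 Further: probe is the protein aXip251-270 applied at 1 µg/mL to compound-printed slides; binding of probe to printed compounds measured as 667 nm fluorescence plus signal to noise.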 The following applies: small-molecule microarray, higher = more signal, called active from +8 up or from −8 down.
Test [2] can be described thus: probe aNOTCH3 binding on compound microarray – biochemical, small-molecule microarray, 635/667 nm fluorescence, primary screen (AID 1120).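 Further: probe is a biotin-tagged antibody raised against NOTCH3 rather than NOTCH3 protein; score merges spot fluorescence near 667 nm with spot signal to noise.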 The following applies: higher = more signal.
Test [3] is described as follows: probe aNOTCH2 binding on compound microarray – biochemical, small-molecule microarray, 635/667 nm fluorescence, primary screen (AID 1121).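 Further: score merges feature fluorescence read at 667 nm with its signal to noise.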 Conditions: higher = more signal.
Test [4] has as its target Carbonic anhydrase 2 (Homo sapiens) (UniProt P00918). Nature of the test: compounds binding carbonic anhydrase 2 – biochemical, small-molecule microarray, Alexa647-labelled CAII, profiling panel (AID 1122). The following applies: CAII-A647 binding fluorescence, higher = more signal.
Test [5] in a line: COS7 lysate on small-molecule microarray, probe aHis, 635 nm (AID 1123).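 Further: z-score combines 667nm fluorescence intensity with signal-to-noise per printed compound spot.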 Conditions: COS7 cell lysate, fluorescence, higher = more signal.
A short description of test [6]: probe aLAP1 signal on lysate-treated microarray – cell lysate, small-molecule microarray, COS7 lysate, primary screen (AID 1124).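 Further: lysate comes from COS7 cells expressing LAP1 and is applied at 0.3 µg/mL; score merges spot fluorescence near 667 nm with signal-to-noise over triplicate slides.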 Conditions: probe aLAP1, fluorescence, higher = more signal.
A further test concerns Sam68 (KHDRBS1). The test is described as follows: compounds binding KHDRBS1 protein – biochemical, small-molecule microarray, 635 nm fluorescence, primary screen (AID 1125).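 Further: score merges 667 nm channel intensity with signal to noise over triplicate slides.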 Conditions: higher = more signal.
The test system of test [7] is Chordin-like protein 2 (CHRDL2). Nature of the test: compounds binding chordin-like 2 – biochemical, small-molecule microarray, 635 nm fluorescence, primary screen (AID 1126).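 Further: printed compound slides probed with Chrdl2 protein at 4 µg/mL for 1 h at 4 C; score merges 667 nm emission intensity with signal to noise over three replicate slides.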 The following applies: fluorescence 635 nm, higher = more signal.
Test [8] deals with Concanavalin-A (Canavalia ensiformis) (UniProt P02866). Nature of the test: compounds binding concanavalin A lectin – biochemical, small-molecule microarray, Alexa647 label, 635 nm, artefact control for SMM control protein annotation, primary screen (AID 1127).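 Further: z combines 667 nm emission intensity with signal-to-noise across three replicate slides.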 Conditions: ConA-A647 binding fluorescence, higher = more signal.
Test [9] is described as follows: compounds binding Alexa647 anti-His antibody – biochemical, small-molecule microarray, 635 nm fluorescence, artefact control for SMM control protein annotation, primary screen (AID 1128).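 Further: score merges feature fluorescence with signal-to-noise for each printed compound spot.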 The following applies: higher = more signal.
Test [10] deals with Human papillomavirus type 1a E7 protein (residues 1-88). Nature of the test: HPV1a E7 small-molecule binders, primary screen, biochemical, small-molecule microarray, residues 1-88, 635 nm (AID 1129). The following applies: small-molecule microarray binding, fluorescence 635 nm; higher = more signal.
The target in test [11] is Focal adhesion kinase 1 (Homo sapiens) (UniProt Q05397). The test is described as follows: PTK2 protein binding on printed compound slides – biochemical, small-molecule microarray, 635/667 nm fluorescence, BSA, DTT, primary screen (AID 1130).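 Further: composite of spot emission at 667 nm and signal to noise over triplicate slides.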 The following applies: 635 nm fluorescence, higher = more signal.
Test [12] relates to Fibrinogen (Alexa647-labelled). The test is described as follows: Alexa647-fibrinogen binding to printed small molecules – biochemical, small-molecule microarray, 635/667 nm fluorescence, artefact control for SMM control-protein annotation, profiling panel (AID 1131).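 Further: z-score merges 667 nm fluorescence with per-spot signal-to-noise over triplicate slides.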 The following applies: fibrinogen-A647 binding fluorescence, higher = more signal.
Test [13] deals with Follistatin (Homo sapiens) (UniProt P19883). The test is described as follows: FST protein binding to printed compounds – biochemical, small-molecule microarray, 635/667 nm fluorescence, primary screen (AID 1132). The following applies: 635 nm fluorescence, higher = more signal.
Test [14] deals with Fibroblast growth factor 2 (Homo sapiens) (UniProt P09038). Nature of the test: basic fibroblast growth factor binding to printed compounds – biochemical, small-molecule microarray, 635/667 nm fluorescence, primary screen (AID 1133). The following applies: FGF2, fluorescence 635/667, higher = more signal.
A short description of test [15]: JC-1 mitochondrial potential readout, lung cancer cells – cell-based, A549, JC-1 fluorescence, basal, 24 h, 100 nL, profiling panel (AID 1138).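 Further: A549 lung adenocarcinoma cells under basal conditions with no added stimulus; test concentration not given here.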 Conditions: higher = more signal.
The test system of a further test is Lefty1. Nature of the test: Lefty1 protein binding to printed compounds – biochemical, small-molecule microarray, 635/667 nm fluorescence, primary screen (AID 1139). The following applies: fluorescence 635/667, higher = more signal.
Test [16] has as its system wheat germ agglutinin (Triticum aestivum), Alexa647-labelled. The test is described as follows: Alexa647-WGA lectin binding to printed small molecules – biochemical, small-molecule microarray, 635/667 nm fluorescence, artefact control for SMM control-protein annotation, profiling panel (AID 1140).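 Further: score merges 667 nm feature emission with signal to noise over triplicate slides.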 The following applies: WGA-A647 binding, 635 nm fluorescence, higher = more signal.

In test [17] the target is Luciferin 4-monooxygenase (Photinus pyralis) (UniProt P08659). The test is described as follows: inhibition of purified Photinus pyralis luciferase – biochemical, luminescence, purified enzyme, 2006 set, primary screen (AID 1141).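 Further: cell-free assay with purified firefly luciferase at 100 ng per well in PBS; test concentration not given here.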 Conditions: purified firefly luciferase, SteadyGlo luminescence, 30 min; higher = more signal, called active from +8 up or from −8 down.

Calls of active or inactive are those of the source.

Sequence of Focal adhesion kinase 1 (Homo sapiens) (Q05397 whole entry, looked up): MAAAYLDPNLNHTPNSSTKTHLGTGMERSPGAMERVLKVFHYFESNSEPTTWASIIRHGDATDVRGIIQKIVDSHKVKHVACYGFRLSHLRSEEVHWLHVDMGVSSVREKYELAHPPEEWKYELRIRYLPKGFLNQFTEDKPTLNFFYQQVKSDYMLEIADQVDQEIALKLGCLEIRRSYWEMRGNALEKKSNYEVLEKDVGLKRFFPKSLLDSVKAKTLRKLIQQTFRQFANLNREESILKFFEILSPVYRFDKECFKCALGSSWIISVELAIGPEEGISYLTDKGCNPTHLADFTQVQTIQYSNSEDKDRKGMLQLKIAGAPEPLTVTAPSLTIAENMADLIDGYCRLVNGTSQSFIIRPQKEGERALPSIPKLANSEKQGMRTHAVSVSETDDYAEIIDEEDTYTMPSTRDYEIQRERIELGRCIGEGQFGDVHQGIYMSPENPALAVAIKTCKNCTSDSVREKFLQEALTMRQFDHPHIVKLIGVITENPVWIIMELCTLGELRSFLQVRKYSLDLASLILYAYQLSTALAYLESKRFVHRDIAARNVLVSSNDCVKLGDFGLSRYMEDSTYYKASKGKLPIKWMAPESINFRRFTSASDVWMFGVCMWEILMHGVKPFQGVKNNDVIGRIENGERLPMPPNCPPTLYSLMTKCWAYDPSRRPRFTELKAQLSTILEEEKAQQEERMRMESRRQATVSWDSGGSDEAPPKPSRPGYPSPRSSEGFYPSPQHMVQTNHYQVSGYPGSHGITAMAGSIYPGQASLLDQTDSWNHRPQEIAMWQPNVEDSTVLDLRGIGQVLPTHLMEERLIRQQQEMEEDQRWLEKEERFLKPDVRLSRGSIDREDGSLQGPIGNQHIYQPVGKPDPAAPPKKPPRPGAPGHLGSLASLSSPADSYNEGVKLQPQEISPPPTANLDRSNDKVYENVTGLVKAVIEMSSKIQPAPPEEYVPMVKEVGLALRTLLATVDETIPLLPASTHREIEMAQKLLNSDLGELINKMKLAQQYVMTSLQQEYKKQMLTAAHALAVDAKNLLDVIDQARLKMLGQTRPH
Sequence of Fibroblast growth factor 2 (Homo sapiens) (P09038 whole entry, looked up): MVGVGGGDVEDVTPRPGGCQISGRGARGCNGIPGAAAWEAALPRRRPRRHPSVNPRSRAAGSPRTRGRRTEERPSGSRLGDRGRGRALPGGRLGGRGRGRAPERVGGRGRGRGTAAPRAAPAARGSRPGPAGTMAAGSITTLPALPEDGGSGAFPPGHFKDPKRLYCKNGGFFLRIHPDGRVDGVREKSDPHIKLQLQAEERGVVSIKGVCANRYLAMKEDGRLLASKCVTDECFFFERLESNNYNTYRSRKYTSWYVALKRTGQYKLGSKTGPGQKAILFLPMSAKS
Sequence of Concanavalin-A (Canavalia ensiformis) (P02866 whole entry, looked up): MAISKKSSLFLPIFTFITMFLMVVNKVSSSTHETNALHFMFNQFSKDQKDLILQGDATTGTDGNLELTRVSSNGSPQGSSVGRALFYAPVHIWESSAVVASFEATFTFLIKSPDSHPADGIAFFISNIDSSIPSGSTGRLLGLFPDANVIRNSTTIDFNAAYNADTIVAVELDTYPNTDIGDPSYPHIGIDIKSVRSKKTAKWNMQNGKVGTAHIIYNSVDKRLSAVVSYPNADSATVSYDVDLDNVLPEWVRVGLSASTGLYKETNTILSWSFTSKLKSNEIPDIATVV
Sequence of Albumin (Bos taurus) (P02769 whole entry, looked up): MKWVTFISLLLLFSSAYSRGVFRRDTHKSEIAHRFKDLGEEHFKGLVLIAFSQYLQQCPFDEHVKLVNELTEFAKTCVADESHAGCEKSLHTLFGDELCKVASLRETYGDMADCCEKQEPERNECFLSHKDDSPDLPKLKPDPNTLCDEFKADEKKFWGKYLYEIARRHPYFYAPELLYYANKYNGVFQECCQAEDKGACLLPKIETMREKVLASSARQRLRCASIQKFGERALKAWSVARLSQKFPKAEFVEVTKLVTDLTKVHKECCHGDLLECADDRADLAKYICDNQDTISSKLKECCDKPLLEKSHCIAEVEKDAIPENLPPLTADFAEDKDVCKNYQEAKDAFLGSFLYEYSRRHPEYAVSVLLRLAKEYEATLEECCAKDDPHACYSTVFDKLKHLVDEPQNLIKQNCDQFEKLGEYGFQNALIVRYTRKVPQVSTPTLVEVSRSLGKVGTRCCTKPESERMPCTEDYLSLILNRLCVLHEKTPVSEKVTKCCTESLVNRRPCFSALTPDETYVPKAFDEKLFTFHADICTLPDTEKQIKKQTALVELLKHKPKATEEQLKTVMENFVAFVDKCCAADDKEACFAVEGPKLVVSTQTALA
Sequence of Follistatin (Homo sapiens) (P19883 whole entry, looked up): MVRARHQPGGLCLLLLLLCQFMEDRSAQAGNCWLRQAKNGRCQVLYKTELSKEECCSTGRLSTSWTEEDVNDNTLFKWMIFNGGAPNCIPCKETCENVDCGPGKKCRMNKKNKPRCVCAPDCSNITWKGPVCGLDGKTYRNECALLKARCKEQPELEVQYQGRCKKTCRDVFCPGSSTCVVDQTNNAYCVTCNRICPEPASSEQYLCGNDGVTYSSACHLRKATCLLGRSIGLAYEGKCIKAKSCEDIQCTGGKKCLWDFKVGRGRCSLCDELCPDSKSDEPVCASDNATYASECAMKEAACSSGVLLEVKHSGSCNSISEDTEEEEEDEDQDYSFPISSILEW
Sequence of Luciferin 4-monooxygenase (Photinus pyralis) (P08659 whole entry, looked up): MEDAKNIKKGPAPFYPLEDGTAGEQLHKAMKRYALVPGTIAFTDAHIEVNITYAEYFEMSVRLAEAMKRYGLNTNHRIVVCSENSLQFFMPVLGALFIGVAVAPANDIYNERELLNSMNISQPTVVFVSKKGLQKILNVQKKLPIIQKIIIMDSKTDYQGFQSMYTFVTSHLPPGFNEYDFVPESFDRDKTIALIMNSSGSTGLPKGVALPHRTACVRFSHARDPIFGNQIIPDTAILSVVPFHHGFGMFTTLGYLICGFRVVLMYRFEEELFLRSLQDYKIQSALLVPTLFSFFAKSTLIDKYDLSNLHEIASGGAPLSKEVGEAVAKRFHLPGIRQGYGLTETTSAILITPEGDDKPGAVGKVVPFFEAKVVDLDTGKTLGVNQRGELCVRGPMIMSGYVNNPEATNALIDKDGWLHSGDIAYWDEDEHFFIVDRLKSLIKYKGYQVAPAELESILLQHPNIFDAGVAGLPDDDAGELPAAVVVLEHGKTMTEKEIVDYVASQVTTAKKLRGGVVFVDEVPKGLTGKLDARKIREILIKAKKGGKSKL

For the compound `CC(=O)OC[C@H]1O[C@H](CCON=C(C)C)C=C[C@@H]1OC(C)=O`, the composite z-score with Albumin (Bos taurus) is 0.123; in test [2] it was -0.0362; in [3] it was -0.0651; in [4] it was -0.177; in [5], -0.308; in test [6] it was -0.0375. For the same compound, the composite z-score in the test on Sam68 (KHDRBS1) is -0.406; in test [7], 0.445; in test [8], 0.186; in test [9], 1.56; in test [10] it was -0.33; in [11], 0.115. For the same compound, the composite z-score in test [12] was 0.0586; in test [13] it was 0.521; in test [14], 0.247; in the test with Lefty1, 0.377; in [16] it was -0.178. Further, in test [1], the composite Z-score was -0.0706 (inactive). The z-score was 0.0315 in test [15] and 0.654 (inactive) in [17].

Consider `CCOC(=O)CCN1C(=O)[C@H]2[C@H]3[C@H](O)[C@H](O)CC(=NOCC=C(C)CCC=C(C)C)[C@@H]3CC[C@H]2C1=O`, for which the composite z-score with Albumin (Bos taurus) was 0.275; in test [2], -0.0043; in [3], -0.154; in test [4], 0.003; in test [5], 0.0888; in [6], 0.0278. Further, the composite z-score with Sam68 (KHDRBS1) is 0.449; in test [7] it was 0.434; in [8], 1.01; in test [9], -0.34; in test [10], 0.741; in test [11], -0.115. The composite z-score amounted to 0.7 in test [12]; 0.696 in test [13]; 0.884 in test [14]; 0.537 in the test with Lefty1; 0.132 in test [16]. For the same compound, in test [1], the composite Z-score is -0.754 (inactive). Also, the figures for the z-score in [15] and in [17] were 0.0237 and 0.597 (inactive), respectively.

For the compound `O=C(NN=C1C[C@@H](O)[C@@H](O)[C@@H]2[C@@H]3C(=O)N(Cc4ccccc4)C(=O)[C@@H]3CC[C@H]12)OCc1ccccc1`, the composite z-score with Albumin (Bos taurus) was 0.055; in test [2] it was -0.118; in test [3], -0.17; in test [4] it was -0.253; in test [5], -0.771; in test [6], 0.0639. For the same compound, the composite z-score in the test with Sam68 (KHDRBS1) was -0.0039; in test [7], 0.36; in test [8] it was -0.085; in test [9], -0.136; in [10], -0.0677; in [11], 0.0773. Further, the composite z-score is -0.265 in test [12]; 0.387 in [13]; 0.388 in test [14]; 0.617 in the test on Lefty1; 0.0185 in test [16]. The composite Z-score in test [1] was 0.0005 (inactive). Also, the z-score in test [15] was 0.101; in test [17], 0.534 (inactive).

`C=C(C)C(=O)OC[C@H]1CN2[C@@H](CC[C@@H](C)[C@@H]2c2ccc(Br)cc2)C(=O)O1`: the composite z-score with Albumin (Bos taurus) is -0.625; in test [2] it was -0.0362; in [3] it was -0.104; in test [4], 0.079; in test [5], 0.379; in test [6], 0.318. For the same compound, the composite z-score was 0.428 in the test with Sam68 (KHDRBS1); 0.698 in test [7]; -0.426 in test [8]; 2.44 in test [9]; 0.0456 in test [10]; -0.174 in test [11]. Also, the composite z-score is -0.613 in test [12]; 0.489 in test [13]; 0.108 in [14]; 0.264 with Lefty1; -0.034 in test [16]. Also, in test [1], the composite Z-score was 0.27 (inactive). Moreover, the results for the z-score in test [15] and in [17] were 0.47 and -2.88 (inactive), respectively.

On to `C=CCOCC1CN2[C@@H](CC[C@@H](C)[C@@H]2c2ccc(Br)cc2)C(=O)O1` (stereo not given in full), for which the composite z-score with Albumin (Bos taurus) is -0.509; in [2] it was -0.0932; in [3], -0.189; in test [4], -0.401; in test [5] it was -0.329; in [6] it was 0.975. The composite z-score in the test on Sam68 (KHDRBS1) is -0.85; in test [7] it was 0.562; in test [8] it was -0.172; in test [9] it was 0.24; in test [10], -0.695; in test [11], -0.262. In addition, the composite z-score in [12] was -0.5; in [13] it was 0.119; in test [14] it was 0.166; in the test on Lefty1, 0.262; in test [16] it was -0.16. In test [1], the composite Z-score was 0.419 (inactive). Moreover, the z-score in [15] was 1.88; in test [17] it was -0.764 (inactive).
